Assay in all cases: DAPPL (digital affinity profiling via proximity ligation, sequencing); 10 mM Tris-HCl pH 7.5, 50 mM NaCl, 1 mM DTT, 4% glycerol, room temperature, 30 min; GST-TFs on glutathione beads, 16-mer random dsDNA library, 0.1% formaldehyde crosslink after washing; high values mean tight binding
One assay has as its target T1, FEV (Homo sapiens, UniProt Q99581 1-238).
T1 sequence: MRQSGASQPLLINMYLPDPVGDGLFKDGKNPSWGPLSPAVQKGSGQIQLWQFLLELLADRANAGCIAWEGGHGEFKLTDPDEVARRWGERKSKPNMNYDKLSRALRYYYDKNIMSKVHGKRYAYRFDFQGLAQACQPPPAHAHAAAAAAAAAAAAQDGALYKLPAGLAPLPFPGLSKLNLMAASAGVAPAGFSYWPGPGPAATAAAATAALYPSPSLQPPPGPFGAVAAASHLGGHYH
The following applies: protein: recombinant; tags: N-terminal GST; dsDNA, one strand shown. A digest of the protocol: (§1)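 Human transcription factors carrying a GST fusion were produced in yeast, bound to glutathione beads, tagged with DNA barcodes and pooled together with a tag-only sample. Each pool was held with 200 nmole of a random double-stranded 16-mer DNA library in Tris/NaCl/DTT/glycerol buffer for 30 min at room temperature, then washed, crosslinked in 0.1% formaldehyde, proximity-ligated with BsaI/T4 ligase (1 h, 37 °C), PCR-amplified and sequenced on an Illumina NextSeq500. Binding signal is the read frequency of each hexamer for a given factor divided by its frequency in the tag-only sample.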

The next assay concerns the target ETV5 (Homo sapiens, UniProt P41161 1-510). As to conditions: protein: recombinant; tags: N-terminal GST; dsDNA, one strand shown. A digest of the protocol:
as §1

Another assay deals with HSF1 (Homo sapiens, UniProt Q00613 1-529). As to conditions: protein: recombinant; tags: N-terminal GST; chain copies: 3; dsDNA, one strand shown. The procedure, abridged: as §1
Sequence of HSF1 (Q00613 whole entry): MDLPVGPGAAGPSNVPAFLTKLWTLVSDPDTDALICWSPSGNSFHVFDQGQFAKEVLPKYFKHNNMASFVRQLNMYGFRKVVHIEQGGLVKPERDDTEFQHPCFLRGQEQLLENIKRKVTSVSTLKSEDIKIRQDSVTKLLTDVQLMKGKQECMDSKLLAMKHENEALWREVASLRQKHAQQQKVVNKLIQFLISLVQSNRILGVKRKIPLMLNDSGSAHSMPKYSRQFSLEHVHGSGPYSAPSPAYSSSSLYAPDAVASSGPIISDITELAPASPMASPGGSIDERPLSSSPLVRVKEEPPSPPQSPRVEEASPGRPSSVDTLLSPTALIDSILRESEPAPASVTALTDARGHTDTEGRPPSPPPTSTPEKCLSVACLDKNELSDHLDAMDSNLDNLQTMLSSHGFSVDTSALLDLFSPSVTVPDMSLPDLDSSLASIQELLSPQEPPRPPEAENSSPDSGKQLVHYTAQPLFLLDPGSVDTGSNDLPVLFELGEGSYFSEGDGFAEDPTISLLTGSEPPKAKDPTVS
For another assay, the target named is T2, SPIC (Homo sapiens, UniProt Q8N5J4 1-248).
T2 sequence: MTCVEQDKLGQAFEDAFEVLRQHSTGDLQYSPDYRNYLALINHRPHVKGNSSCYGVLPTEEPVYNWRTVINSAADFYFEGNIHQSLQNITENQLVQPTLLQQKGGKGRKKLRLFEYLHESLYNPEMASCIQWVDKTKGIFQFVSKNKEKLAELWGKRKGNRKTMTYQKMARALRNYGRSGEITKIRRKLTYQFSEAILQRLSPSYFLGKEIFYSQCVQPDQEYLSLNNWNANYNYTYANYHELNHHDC
As to conditions: protein: recombinant; tags: N-terminal GST; dsDNA, one strand shown. The procedure, abridged:
as §1

In another assay the target is ELF4 (Homo sapiens, UniProt Q99607 1-663). The following applies: protein: recombinant; tags: N-terminal GST; dsDNA, one strand shown. A digest of the protocol:
as §1

A further assay deals with T3, ELK4 (Homo sapiens, UniProt P28324-2 1-405).
T3 sequence: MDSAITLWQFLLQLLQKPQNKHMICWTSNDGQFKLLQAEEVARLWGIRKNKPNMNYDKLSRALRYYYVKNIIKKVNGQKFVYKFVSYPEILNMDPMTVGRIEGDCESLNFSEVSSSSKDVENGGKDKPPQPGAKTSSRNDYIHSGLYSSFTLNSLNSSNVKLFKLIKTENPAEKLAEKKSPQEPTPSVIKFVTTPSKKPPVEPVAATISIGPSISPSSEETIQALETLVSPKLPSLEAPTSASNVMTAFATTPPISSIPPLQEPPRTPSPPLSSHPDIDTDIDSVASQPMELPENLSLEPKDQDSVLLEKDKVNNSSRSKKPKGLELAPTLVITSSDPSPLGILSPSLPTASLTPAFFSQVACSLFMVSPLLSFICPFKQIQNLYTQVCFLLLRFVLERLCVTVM
As to conditions: protein: recombinant; tags: N-terminal GST; dsDNA, one strand shown. The procedure, abridged:
as §1

The target in the next assay is T4, ETV2 (Homo sapiens, UniProt O00321 1-342).
T4 sequence: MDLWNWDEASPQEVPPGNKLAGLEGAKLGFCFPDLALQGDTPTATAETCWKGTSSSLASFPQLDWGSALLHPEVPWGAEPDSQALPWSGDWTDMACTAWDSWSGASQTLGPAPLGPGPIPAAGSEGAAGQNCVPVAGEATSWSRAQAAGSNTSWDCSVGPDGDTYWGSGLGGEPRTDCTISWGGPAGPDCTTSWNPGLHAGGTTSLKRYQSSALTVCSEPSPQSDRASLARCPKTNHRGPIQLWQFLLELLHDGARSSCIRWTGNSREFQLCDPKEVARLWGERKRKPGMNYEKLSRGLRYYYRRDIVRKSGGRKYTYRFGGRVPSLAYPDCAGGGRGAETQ
The following applies: protein: recombinant; tags: N-terminal GST; dsDNA, one strand shown. A digest of the protocol: as §1

Another assay has as its target T5, ELF3 (Homo sapiens, UniProt P78545 1-371).
T5 sequence: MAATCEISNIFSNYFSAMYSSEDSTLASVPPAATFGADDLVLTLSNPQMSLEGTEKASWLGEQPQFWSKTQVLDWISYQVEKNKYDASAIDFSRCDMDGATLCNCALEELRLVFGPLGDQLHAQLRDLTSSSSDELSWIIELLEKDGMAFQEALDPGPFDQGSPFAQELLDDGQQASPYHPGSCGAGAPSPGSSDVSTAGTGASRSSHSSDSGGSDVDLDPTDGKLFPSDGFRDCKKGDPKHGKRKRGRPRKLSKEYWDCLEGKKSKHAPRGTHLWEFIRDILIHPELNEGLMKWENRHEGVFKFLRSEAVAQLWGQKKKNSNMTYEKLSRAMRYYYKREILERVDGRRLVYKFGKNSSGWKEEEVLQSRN
As to conditions: protein: recombinant; tags: N-terminal GST; dsDNA, one strand shown. A digest of the protocol: as §1

The next assay addresses CRX (Homo sapiens, UniProt O43186 1-299). The following applies: protein: recombinant; tags: N-terminal GST; dsDNA, one strand shown. The procedure, abridged: as §1
Another assay has as its target ETV1 (Homo sapiens, UniProt P50549 1-477). As to conditions: protein: recombinant; tags: N-terminal GST; dsDNA, one strand shown. A digest of the protocol:
as §1

For another assay, the target named is T6, ERF (Homo sapiens, UniProt P50548 1-548).
T6 sequence: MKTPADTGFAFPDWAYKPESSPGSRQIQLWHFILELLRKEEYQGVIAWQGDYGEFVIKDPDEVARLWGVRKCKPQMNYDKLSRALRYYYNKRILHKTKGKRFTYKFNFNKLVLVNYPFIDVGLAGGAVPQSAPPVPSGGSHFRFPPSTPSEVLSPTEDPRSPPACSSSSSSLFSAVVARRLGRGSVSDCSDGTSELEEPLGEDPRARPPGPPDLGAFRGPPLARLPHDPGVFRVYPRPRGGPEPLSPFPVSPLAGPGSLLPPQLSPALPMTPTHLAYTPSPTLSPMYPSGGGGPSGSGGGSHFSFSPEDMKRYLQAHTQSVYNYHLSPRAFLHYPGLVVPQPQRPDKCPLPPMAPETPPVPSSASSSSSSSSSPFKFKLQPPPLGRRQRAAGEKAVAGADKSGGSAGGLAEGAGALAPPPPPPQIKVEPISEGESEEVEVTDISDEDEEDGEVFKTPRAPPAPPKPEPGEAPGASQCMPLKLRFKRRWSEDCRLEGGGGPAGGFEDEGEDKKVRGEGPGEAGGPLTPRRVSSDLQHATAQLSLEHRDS
The following applies: protein: recombinant; tags: N-terminal GST; dsDNA, one strand shown. The procedure, abridged: as §1

In a further assay the target is T7, ETV3L (Homo sapiens, UniProt Q6ZN32 1-361).
T7 sequence: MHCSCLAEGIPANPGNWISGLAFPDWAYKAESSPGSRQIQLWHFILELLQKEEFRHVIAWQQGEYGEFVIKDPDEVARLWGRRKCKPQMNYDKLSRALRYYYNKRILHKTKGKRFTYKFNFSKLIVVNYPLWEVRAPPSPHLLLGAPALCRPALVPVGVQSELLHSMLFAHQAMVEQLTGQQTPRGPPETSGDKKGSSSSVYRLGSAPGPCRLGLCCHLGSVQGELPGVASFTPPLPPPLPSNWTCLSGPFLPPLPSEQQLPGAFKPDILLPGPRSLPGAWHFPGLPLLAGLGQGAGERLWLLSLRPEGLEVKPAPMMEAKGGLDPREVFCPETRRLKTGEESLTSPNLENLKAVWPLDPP
As to conditions: protein: recombinant; tags: N-terminal GST; dsDNA, one strand shown. A digest of the protocol: as §1

For the next assay, the target named is T8, ETS2 (Homo sapiens, UniProt P15036 1-469).
T8 sequence: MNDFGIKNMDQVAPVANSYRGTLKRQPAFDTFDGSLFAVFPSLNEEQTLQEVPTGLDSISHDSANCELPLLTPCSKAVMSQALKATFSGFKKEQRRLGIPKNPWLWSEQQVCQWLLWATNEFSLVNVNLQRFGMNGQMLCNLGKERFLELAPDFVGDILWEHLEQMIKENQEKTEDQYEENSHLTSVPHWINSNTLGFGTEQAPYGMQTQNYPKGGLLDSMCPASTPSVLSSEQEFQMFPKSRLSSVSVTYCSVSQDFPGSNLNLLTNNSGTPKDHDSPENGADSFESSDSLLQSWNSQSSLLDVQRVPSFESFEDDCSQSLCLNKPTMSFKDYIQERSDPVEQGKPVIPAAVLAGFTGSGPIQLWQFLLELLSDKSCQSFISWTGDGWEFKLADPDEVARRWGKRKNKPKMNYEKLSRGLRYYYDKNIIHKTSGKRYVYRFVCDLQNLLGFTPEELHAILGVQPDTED
As to conditions: protein: recombinant; tags: N-terminal GST; dsDNA, one strand shown. The procedure, abridged:
as §1

The target of another assay is T9, SPDEF (Homo sapiens, UniProt O95238 1-335).
T9 sequence: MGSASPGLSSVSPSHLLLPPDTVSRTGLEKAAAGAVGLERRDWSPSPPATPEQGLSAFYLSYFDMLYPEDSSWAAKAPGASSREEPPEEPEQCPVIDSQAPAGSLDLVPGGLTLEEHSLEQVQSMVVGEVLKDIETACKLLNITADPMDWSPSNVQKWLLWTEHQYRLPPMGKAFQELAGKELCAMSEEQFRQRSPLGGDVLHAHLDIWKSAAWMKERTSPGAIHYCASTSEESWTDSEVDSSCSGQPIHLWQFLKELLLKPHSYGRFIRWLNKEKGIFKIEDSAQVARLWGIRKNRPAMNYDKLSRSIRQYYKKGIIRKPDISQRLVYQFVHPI
As to conditions: protein: recombinant; tags: N-terminal GST; dsDNA, one strand shown. A digest of the protocol:
as §1

A further assay concerns the target T10, ETV7 (Homo sapiens, UniProt Q9Y603 1-341).
T10 sequence: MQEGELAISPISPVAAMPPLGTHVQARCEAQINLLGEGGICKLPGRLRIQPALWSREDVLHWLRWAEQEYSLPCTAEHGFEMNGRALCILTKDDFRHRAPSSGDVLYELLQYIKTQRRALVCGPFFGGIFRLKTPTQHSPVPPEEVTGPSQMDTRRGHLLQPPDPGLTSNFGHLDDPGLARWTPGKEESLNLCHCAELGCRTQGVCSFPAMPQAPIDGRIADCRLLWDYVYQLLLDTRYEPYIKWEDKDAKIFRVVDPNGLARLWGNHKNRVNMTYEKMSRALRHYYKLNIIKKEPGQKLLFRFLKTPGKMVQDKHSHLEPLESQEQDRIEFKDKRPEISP
As to conditions: protein: recombinant; tags: N-terminal GST; dsDNA, one strand shown. The procedure, abridged: as §1

The target in the next assay is T11, ELF5 (Homo sapiens, UniProt Q9UKW6-2 1-255).
T11 sequence: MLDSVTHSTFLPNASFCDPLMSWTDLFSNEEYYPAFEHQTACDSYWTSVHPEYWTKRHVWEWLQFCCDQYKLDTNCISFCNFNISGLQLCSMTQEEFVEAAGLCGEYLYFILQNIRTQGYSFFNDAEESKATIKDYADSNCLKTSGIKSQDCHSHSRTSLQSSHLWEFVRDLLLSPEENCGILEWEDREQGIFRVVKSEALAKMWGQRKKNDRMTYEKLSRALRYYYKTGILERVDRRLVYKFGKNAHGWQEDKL
The following applies: protein: recombinant; tags: N-terminal GST; dsDNA, one strand shown. The procedure, abridged:
as §1

The target in the next assay is T12, ETV3 (Homo sapiens, UniProt P41162-2 1-143).
T12 sequence: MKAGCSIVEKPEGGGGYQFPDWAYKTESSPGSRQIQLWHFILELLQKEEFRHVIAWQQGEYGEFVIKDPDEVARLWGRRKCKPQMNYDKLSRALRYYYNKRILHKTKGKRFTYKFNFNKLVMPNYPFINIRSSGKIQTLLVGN
The following applies: protein: recombinant; tags: N-terminal GST; dsDNA, one strand shown. A digest of the protocol: as §1

In the next assay the target is ETV6 (Homo sapiens, UniProt P41212 1-452). As to conditions: protein: recombinant; tags: N-terminal GST; dsDNA, one strand shown. A digest of the protocol: as §1
Sequence of ETV6 (P41212 whole entry): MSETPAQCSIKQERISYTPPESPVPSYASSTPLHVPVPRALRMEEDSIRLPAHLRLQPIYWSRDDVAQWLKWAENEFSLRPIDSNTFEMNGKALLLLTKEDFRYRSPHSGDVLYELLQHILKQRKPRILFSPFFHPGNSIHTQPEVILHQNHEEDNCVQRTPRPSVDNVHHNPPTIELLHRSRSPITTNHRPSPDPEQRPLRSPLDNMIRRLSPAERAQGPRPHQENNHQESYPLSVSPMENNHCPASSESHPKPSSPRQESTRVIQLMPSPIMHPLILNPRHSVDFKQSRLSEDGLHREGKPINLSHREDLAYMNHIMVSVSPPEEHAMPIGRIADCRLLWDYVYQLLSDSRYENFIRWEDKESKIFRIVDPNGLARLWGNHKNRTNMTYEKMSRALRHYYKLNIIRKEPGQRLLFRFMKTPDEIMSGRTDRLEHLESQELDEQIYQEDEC

Here are results for 1 sequence from article PMC7862700, “An all-to-all approach to the identification of sequence-specific readers for epigenetic DNA modifications on cytosine”.

Sequence of ETV5 (P41161 whole entry): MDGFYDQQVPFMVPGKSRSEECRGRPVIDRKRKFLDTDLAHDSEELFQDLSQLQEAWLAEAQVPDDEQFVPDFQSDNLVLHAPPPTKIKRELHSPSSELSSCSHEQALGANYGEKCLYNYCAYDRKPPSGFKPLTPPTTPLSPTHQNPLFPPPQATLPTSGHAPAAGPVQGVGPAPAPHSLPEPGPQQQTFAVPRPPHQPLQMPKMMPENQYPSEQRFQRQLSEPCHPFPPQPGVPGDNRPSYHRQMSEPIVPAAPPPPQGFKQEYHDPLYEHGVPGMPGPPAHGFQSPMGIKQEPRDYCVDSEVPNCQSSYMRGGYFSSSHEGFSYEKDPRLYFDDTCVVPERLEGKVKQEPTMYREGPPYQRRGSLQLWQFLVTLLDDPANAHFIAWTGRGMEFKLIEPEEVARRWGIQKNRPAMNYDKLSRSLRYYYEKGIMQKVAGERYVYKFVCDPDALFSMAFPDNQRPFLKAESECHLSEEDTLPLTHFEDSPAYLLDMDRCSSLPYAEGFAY
Sequence of CRX (O43186 whole entry): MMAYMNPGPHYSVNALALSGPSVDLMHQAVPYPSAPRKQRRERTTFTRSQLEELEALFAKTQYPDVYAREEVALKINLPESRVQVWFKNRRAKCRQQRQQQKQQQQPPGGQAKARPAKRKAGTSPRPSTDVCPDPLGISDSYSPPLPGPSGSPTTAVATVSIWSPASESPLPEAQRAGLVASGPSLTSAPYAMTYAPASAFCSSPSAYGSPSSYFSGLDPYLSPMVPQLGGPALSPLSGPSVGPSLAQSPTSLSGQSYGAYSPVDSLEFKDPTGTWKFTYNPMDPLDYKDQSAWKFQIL
Sequence of ELF4 (Q99607 whole entry): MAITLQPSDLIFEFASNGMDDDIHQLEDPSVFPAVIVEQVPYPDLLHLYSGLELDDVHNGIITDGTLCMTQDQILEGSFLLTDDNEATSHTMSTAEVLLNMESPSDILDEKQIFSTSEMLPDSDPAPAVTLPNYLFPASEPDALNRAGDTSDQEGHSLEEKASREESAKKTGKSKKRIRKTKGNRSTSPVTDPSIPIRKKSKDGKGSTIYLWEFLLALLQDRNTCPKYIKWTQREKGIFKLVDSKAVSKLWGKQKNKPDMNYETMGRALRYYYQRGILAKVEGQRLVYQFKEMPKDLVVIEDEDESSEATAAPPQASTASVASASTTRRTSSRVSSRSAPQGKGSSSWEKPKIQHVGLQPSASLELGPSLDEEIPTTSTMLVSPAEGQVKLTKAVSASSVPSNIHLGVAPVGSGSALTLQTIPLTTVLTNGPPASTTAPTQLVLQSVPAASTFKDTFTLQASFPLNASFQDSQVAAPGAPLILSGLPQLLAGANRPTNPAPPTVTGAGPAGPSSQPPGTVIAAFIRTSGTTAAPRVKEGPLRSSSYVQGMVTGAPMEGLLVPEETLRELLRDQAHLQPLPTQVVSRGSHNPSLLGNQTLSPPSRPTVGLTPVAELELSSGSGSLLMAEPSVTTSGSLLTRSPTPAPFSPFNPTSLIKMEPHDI
Sequence of ETV1 (P50549 whole entry): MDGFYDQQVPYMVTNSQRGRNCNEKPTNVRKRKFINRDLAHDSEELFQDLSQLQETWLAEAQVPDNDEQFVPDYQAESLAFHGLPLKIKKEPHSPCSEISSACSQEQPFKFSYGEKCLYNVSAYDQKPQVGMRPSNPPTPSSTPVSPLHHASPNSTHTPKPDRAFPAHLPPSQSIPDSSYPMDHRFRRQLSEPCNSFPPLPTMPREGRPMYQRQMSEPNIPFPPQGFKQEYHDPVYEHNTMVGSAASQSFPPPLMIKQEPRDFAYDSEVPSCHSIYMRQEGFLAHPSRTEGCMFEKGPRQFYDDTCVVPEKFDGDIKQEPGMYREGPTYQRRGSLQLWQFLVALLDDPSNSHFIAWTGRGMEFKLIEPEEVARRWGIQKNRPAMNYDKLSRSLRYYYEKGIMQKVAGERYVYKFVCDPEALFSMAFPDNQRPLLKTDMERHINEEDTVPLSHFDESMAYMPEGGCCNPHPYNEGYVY

On to CCTTAA, for which the binding signal is 1.33 fold enrichment (6-mer frequency, TF over GST control) in the assay with FEV; 1.25 fold enrichment (6-mer frequency, TF over GST control) with ETV5; 1.62 fold enrichment (6-mer frequency, TF over GST control) with HSF1; 1.22 fold enrichment (6-mer frequency, TF over GST control) in the assay with SPIC; 1.3 fold enrichment (6-mer frequency, TF over GST control) with ELF4; 1.27 fold enrichment (6-mer frequency, TF over GST control) with ELK4. Moreover, the binding signal in the assay with ETV2 was 1.35 fold enrichment (6-mer frequency, TF over GST control); with ELF3, 1.37 fold enrichment (6-mer frequency, TF over GST control); with CRX, 2.17 fold enrichment (6-mer frequency, TF over GST control); with ETV1, 1.34 fold enrichment (6-mer frequency, TF over GST control); with ERF, 1.29 fold enrichment (6-mer frequency, TF over GST control); with ETV3L, 1.44 fold enrichment (6-mer frequency, TF over GST control). Besides, the binding signal with ETS2 is 1.29 fold enrichment (6-mer frequency, TF over GST control); in the assay with SPDEF, 1.44 fold enrichment (6-mer frequency, TF over GST control); in the assay with ETV7 it was 1.21 fold enrichment (6-mer frequency, TF over GST control); with ELF5, 1.44 fold enrichment (6-mer frequency, TF over GST control); in the assay with ETV3 it was 1.35 fold enrichment (6-mer frequency, TF over GST control); with ETV6, 1.26 fold enrichment (6-mer frequency, TF over GST control).
